Test results from PubChem BioAssay (Tox21).
“And” between values parts separate entries of the source, which are not always exact repeats. Identical values can stand only once. Records with an inconclusive call do not appear. A call without a number means that no potency is given here. The source made the active and inactive calls. Unless noted, calls come from the whole dose curve; as a rule, active = well fitted curve in the direction sought with a large enough effect in the repeat runs; inconclusive = weak or mixed curves; inactive = no such curve, though single readings can be large; an effect the other way counts as inactive or inconclusive.

Columns and labels:
[1] = qHTS assay to identify small molecule antagonists of the thyroid receptor (TR) signaling pathway - cell viability counter screen (AID 743064); note: nearly all actives have a fitted effect of over 50% in size; note: potency is the fitted concentration of half-maximal effect
Outline: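 Viability of T3-stimulated (1 nM final) GH3.TRE-Luc cells is measured by CellTiter-Fluor fluorescence after 23.5 h compound exposure at 37 °C plus 30 min reagent incubation.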

[2] = qHTS assay to identify small molecule antagonists of the thyroid receptor (TR) signaling pathway (AID 743065); note: nearly all actives have a fitted effect of over 55% in size; note: potency is the fitted concentration of half-maximal effect
Outline: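 Antagonism measured as loss of luciferase signal in GH3 cells stably carrying a TRE-luciferase reporter, co-treated with compound and T3 (1 nM final) for 23.5 h at 37 C. Viability was read in the same well by CellTiter-Fluor.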

[3] = system: thyroid hormone receptor (rat, GH3 cells); test: qHTS assay to identify small molecule agonists of the thyroid receptor (TR) signaling pathway (AID 743066; calls by dose curve)
[4] = qHTS assay to identify small molecule antagonists of the estrogen receptor alpha (ER-alpha) signaling pathway - cell viability counter screen (AID 743074; calls by dose curve;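 note: HEK293 cells carrying ER-alpha-UAS-bla reporter stimulated with 17beta-estradiol; nearly all actives have a fitted effect of over 45% in size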; note: potency is the fitted concentration of half-maximal effect)
[5] = target: Estrogen receptor (Homo sapiens) (UniProt P03372); test: qHTS assay to identify small molecule agonists of the estrogen receptor alpha (ER-alpha) signaling pathway (AID 743075; calls by dose curve)
[6] = target: Estrogen receptor (Homo sapiens) (UniProt P03372); test: qHTS assay to identify small molecule agonists of the estrogen receptor alpha (ER-alpha) signaling pathway using the BG1 cell line (AID 743079); note: nearly all actives have a fitted effect of over 20% in size; note: potency is the fitted concentration of half-maximal effect
[7] = qHTS assay to identify small molecule antagonists of the estrogen receptor alpha (ER-alpha) signaling pathway using the BG1 cell line (AID 743080; calls by dose curve;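 note: BG1 cells stimulated with 17beta-estradiol alongside compound; series mostly up to about 70 µM; nearly all actives have a fitted effect of over 25% in size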)
Outline: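 Luciferase inhibition measured with ONE-Glo after 30 min at RT in BG1Luc4E2 cells given test compounds and 17beta-estradiol for 21.5 h at 37 C; CellTiter-Fluor viability read in the same wells beforehand.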

[8] = qHTS assay to identify small molecule antagonists of the estrogen receptor alpha (ER-alpha) signaling pathway using the BG1 cell line - cell viability counter screen (AID 743081);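 note: compound given together with 17beta-estradiol as the ER stimulus; series mostly up to about 70 µM; nearly all actives have a fitted effect of over 45% in size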
[9] = target: Aromatase (Homo sapiens) (UniProt P11511); test: qHTS assay to identify aromatase inhibitors (AID 743083); note: nearly all actives have a fitted effect of over 55% in size; note: potency is the fitted concentration of half-maximal effect
[10] = qHTS assay to identify aromatase inhibitors - cell viability counter screen (AID 743084);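 note: cells stimulated with testosterone during compound exposure; nearly all actives have a fitted effect of over 55% in size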; note: potency is the fitted concentration of half-maximal effect
[11] = qHTS assay to identify small molecule that activate the aryl hydrocarbon receptor (AhR) signaling pathway - cell viability counter screen (AID 743086);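 note: HepG2 liver cells carrying the AhR DRE luciferase reporter; series mostly up to about 70 µM; nearly all actives have a fitted effect of over 45% in size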
Outline: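 Cytotoxicity counter screen: CellTiter-Fluor signal (30 min, 37 C) in 4000 HepG2 cells/well carrying the DRE-luciferase reporter, following 24 h compound exposure at 37 C.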

[12] = target: Peroxisome proliferator-activated receptor gamma (Homo sapiens) (UniProt P37231); test: qHTS assay to identify small molecule agonists of the peroxisome proliferator-activated receptor gamma (PPARg) signaling pathway (AID 743094; active = well fitted activation curve with a large enough effect in the signal ratio in the repeat runs, not every such curve was filed as active; the % refers to the signal ratio)
Outline: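 Compounds dissolved in DMSO were added to PPARg UAS-bla HEK293H cells for 17 h at 37C, and reporter expression was quantified by fluorescence intensity after 1 h with LiveBLAzer B/G FRET substrate.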

[13] = target: Estrogen receptor (Homo sapiens) (UniProt P03372); test: qHTS assay to identify small molecule antagonists of the estrogen receptor alpha (ER-alpha) signaling pathway (AID 743069; active = well fitted curve in the direction sought with a large enough effect in the signal ratio in the repeat runs, not every such curve was filed as active; the % refers to the signal ratio)
Outline: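 Compound effects are measured against 17beta-estradiol stimulation in HEK293 cells with a UAS-controlled beta-lactamase reporter for ER-alpha. Exposure lasts 18 hr at 37C; LiveBLAzer B/G FRET substrate follows for 2 hr at room temperature.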

[14] = target: Aryl hydrocarbon receptor (Homo sapiens) (UniProt P35869); test: qHTS assay to identify small molecule that activate the aryl hydrocarbon receptor (AhR) signaling pathway (AID 743085); note: nearly all actives have a fitted effect of over 15% in size; note: potency is the fitted concentration of half-maximal effect;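 for activation: HG2L7.5c1 human HepG2 liver cells with stably integrated DRE-driven firefly reporter; series mostly up to about 70 µM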
Outline: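 A multiplexed format paired cell viability (CellTiter-Fluor fluorescence) with AhR-dependent luciferase output (ONE-Glo luminescence) in the same wells of HepG2 DRE-luc cells after 24 h compound exposure at 37C.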

[15] = qHTS assay to identify small molecule antagonists of the peroxisome proliferator-activated receptor gamma (PPARg) signaling pathway - cell viability counter screen (AID 743194); note: nearly all actives have a fitted effect of over 55% in size; note: potency is the fitted concentration of half-maximal effect
Outline: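 Viability was measured as CellTiter-Glo luminescence in GeneBLAzer PPARg UAS-bla HEK293H cells. These cells had been exposed 17 h at 37 C to compounds together with rosiglitazone at 50 nM final, with the beta-lactamase readout taken in the same wells.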

[16] = qHTS assay for small molecule agonists of the antioxidant response element (ARE) signaling pathway - cell viability counter screen (AID 743203; calls by dose curve; note: nearly all actives have a fitted effect of over 55% in size; note: potency is the fitted concentration of half-maximal effect)
Outline: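 Following 16 hrs of compound treatment at 37C, HepG2 cells with an ARE-controlled beta-lactamase gene were lysed with CellTiter-Glo. Luminescence was read after 30 min at room temperature.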

[17] = qHTS assay for small molecule activators of the heat shock response signaling pathway - cell viability counter screen (AID 743209); note: nearly all actives have a fitted effect of over 50% in size; note: potency is the fitted concentration of half-maximal effect
Outline: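 Readout: CellTiter-Glo luminescence, 30 min at room temperature. System: HSE-bla HeLa cells, 1500/well, plated overnight. Treatment: compounds in DMSO, 5 h at 37 C.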

[18] = qHTS assay for small molecule activators of the heat shock response signaling pathway (AID 743210; active = well fitted activation curve with a large enough effect in the signal ratio in the repeat runs, with a control signal flat, not every such curve was filed as active; the % refers to the signal ratio;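 note: HeLa cells with beta-lactamase reporter driven by heat shock elements; series mostly up to about 63 µM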)
Outline: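 In HSE-bla HeLa cells, 5 h compound incubation (37 C) precedes addition of LiveBLAzer B/G substrate; after 2.5 h at room temperature, fluorescence intensity indicates reporter induction.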

Chain of Aryl hydrocarbon receptor (Homo sapiens) (P35869 whole entry, looked up): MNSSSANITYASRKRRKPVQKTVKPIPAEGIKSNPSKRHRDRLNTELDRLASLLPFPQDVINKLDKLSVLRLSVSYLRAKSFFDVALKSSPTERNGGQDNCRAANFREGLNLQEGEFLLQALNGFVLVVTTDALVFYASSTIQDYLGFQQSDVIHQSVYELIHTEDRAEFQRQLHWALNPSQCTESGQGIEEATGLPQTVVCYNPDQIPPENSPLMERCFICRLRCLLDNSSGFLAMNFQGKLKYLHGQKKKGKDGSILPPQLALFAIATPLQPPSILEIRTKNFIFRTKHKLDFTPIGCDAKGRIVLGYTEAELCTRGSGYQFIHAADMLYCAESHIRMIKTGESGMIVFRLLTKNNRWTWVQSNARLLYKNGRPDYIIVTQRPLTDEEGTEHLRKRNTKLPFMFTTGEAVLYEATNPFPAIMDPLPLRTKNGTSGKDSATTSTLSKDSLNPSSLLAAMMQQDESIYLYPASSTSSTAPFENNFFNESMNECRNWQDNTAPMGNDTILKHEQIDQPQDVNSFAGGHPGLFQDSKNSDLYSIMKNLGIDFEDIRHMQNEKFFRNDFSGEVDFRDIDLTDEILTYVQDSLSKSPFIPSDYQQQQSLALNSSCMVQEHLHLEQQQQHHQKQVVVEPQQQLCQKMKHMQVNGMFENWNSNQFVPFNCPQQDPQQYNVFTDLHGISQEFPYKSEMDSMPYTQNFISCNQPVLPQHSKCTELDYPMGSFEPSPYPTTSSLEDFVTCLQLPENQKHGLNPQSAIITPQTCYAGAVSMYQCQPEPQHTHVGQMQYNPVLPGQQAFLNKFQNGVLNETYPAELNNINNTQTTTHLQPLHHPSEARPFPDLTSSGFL
Chain of Estrogen receptor (Homo sapiens) (P03372 whole entry, looked up): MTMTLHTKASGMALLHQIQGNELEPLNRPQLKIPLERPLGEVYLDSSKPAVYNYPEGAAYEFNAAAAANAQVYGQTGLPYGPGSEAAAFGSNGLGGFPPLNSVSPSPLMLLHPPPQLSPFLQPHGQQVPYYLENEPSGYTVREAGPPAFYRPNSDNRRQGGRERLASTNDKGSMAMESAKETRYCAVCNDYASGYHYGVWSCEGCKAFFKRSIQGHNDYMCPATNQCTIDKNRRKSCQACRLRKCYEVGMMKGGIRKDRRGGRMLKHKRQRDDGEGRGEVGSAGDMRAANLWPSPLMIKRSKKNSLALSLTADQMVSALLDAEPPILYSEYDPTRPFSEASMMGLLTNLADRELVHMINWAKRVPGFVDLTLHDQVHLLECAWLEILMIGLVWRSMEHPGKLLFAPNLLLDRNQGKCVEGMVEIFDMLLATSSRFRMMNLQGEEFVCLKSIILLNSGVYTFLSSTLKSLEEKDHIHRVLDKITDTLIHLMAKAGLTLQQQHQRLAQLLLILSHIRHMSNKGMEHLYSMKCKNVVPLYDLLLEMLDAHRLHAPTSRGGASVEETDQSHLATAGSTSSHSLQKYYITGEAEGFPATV
Chain of Aromatase (Homo sapiens) (P11511 whole entry, looked up): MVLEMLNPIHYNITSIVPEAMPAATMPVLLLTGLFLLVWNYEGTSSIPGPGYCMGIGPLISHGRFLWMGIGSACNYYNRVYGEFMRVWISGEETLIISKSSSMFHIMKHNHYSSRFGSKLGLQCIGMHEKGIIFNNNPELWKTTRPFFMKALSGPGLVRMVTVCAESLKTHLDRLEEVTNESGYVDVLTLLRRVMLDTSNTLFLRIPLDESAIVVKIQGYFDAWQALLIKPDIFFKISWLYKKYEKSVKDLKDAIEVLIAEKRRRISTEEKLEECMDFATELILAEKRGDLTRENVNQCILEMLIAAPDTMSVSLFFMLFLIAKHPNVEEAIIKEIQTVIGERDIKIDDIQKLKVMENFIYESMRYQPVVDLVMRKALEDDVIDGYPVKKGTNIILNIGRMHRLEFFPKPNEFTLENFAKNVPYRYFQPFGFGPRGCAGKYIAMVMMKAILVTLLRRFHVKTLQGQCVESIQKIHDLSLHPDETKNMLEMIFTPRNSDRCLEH
Chain of Peroxisome proliferator-activated receptor gamma (Homo sapiens) (P37231 whole entry, looked up): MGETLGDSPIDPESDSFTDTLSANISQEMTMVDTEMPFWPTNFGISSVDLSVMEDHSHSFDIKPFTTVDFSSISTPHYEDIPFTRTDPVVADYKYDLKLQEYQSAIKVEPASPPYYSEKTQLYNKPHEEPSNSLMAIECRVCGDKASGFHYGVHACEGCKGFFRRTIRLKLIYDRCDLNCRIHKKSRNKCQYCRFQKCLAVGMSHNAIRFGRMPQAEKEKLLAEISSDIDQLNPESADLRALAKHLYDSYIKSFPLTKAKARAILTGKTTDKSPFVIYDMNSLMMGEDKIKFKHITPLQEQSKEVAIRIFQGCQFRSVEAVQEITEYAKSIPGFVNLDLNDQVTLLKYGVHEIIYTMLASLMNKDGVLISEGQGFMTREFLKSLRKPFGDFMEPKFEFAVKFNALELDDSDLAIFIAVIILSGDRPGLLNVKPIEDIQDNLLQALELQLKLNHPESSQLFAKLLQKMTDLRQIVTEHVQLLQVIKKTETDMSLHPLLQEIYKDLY

Row | SMILES | Potency [1] | Potency [2] | Potency [3] | Potency [4] | Potency [5] | Potency [6] | Potency [7] | Potency [8] | Potency [9] | Potency [10] | Potency [11] | Potency [12] | Potency [13] | Potency [14] | Potency [15] | Potency [16] | Potency [17] | outcome [18]
1 | Oc1ccc(Cl)c2c1CCC2 | inactive | inactive | inactive | inactive | inactive | inactive | inactive | inactive | inactive | inactive | inactive | inactive | – | – | – | – | – | –
2 | C[C@@H]1C[C@H]2[C@@H]3C[C@H](F)C4=CC(=O)C=C[C@]4(C)[C@@]3(Cl)[C@@H](O)C[C@]2(C)[C@H]1C(=O)COC(=O)C(C)(C)C | inactive | inactive | inactive | inactive | inactive | inactive | – | inactive | inactive | inactive | inactive | inactive | – | – | – | – | – | –
3 | O=C(O)CCCC/C=C(\c1ccccc1)c1cccnc1 | inactive | inactive | inactive | inactive | inactive | inactive | inactive | inactive | inactive | inactive | inactive | inactive | inactive | – | – | – | – | –
4 | CCCOC(=O)c1ccccc1O | inactive | inactive | inactive | inactive | inactive | inactive | inactive | – | inactive | inactive | inactive | – | inactive | – | – | – | – | –
5 | CC(=O)OCC(=O)[C@@]1(O)CC[C@H]2[C@@H]3CCC4=CC(=O)CC[C@]4(C)C3=CC[C@@]21C | inactive | inactive | inactive | inactive | inactive | 29.8 µM (active) | inactive | inactive | inactive | inactive | inactive | inactive | inactive | – | – | – | – | –
6 | CCCCCCOC(=O)c1cccnc1 | inactive | inactive | inactive | – | inactive | inactive | inactive | inactive | inactive | inactive | inactive | inactive | inactive | inactive | – | – | – | –
7 | SC1CCCCC1 | inactive | inactive | inactive | inactive | – | – | – | inactive | inactive | inactive | inactive | inactive | – | inactive | inactive | inactive | inactive | inactive
8 | CC(=O)OCC1=C(C(=O)O)N2C(=O)[C@@H](NC(=O)Cc3ccccc3)[C@H]2SC1 | inactive | inactive | inactive | inactive | – | – | – | inactive | inactive | inactive | inactive | inactive | – | inactive | – | – | – | –
9 | NS(=O)(=O)c1cc(Cl)c(Cl)c(S(N)(=O)=O)c1 | inactive | inactive | inactive | inactive | – | – | – | inactive | inactive | inactive | inactive | – | – | – | – | – | – | –
10 | NC(=O)[C@H]1O[C@@H](O)[C@H](O)[C@@H](O)[C@@H]1O | inactive | inactive | inactive | inactive | – | – | – | inactive | inactive | inactive | inactive | inactive | – | – | – | – | – | –
11 | CCOC(=O)[C@H](CCc1ccccc1)N[C@@H](C)C(=O)N1[C@H](C(=O)O)C[C@H]2CCCC[C@@H]21 | inactive | inactive | inactive | inactive | – | – | – | inactive | inactive | inactive | inactive | inactive | – | inactive | – | – | – | –
12 | O=C(O)c1cc(=O)c2c3nc4ccccc4oc-3cc(=O)c2[nH]1 | inactive | inactive | inactive | inactive | – | – | – | inactive | inactive | inactive | inactive | inactive | – | 4.22 µM (active) | – | – | – | –
13 | C[C@@H]1O[C@@H](OC[C@H]2O[C@@H](Oc3c(-c4ccc(OCCO)c(OCCO)c4)oc4cc(OCCO)cc(O)c4c3=O)[C@H](O)[C@@H](O)[C@@H]2O)[C@H](O)[C@H](O)[C@H]1O | inactive | inactive | inactive | inactive | – | – | – | inactive | inactive | inactive | inactive | inactive | – | inactive | – | – | – | –
14 | CCN(CC)C(=O)[C@]1(c2ccccc2)C[C@@H]1CN | inactive | inactive | inactive | inactive | – | – | – | inactive | – | – | inactive | – | – | – | – | – | – | –
15 | C=C1C(CCl)(CCl)C2(Cl)C(Cl)C(Cl)C1(Cl)C2(Cl)Cl (configuration not stated) | 5.96 µM (active) and 67.8 µM (active) | 5.31 µM (active) and 48 µM (active) | inactive | 23.9 µM (active) | – | – | – | inactive | 29.8 µM (active) and 60.4 µM (active) | 53.8 µM (active) | inactive | – | – | inactive | 54.3 µM (active) | 60.4 µM (active) | 54.3 µM (active) | –
